Records with an inconclusive call do not appear. The source made the active and inactive calls. The call rests on the fitted dose curve; in most records, active means well fitted cell-killing curve with a large enough effect; inconclusive means small, poorly fitted or top-dose-only effect, or effect the other way; inactive means flat fitted curve, though single readings scatter.
How the values were obtained:
Assay in all cases: Primary qHTS to identify gynecologic anti-cancer compounds using libraries of approved drugs and bioactive compounds (AID 1345084); further: nearly all actives have a fitted effect of over 55% in size
C33A = conditions: Gynecologic cancer cell panel viability, ATPlite luminescence, 48 h; series mostly up to 57.5 µM
Outline: (§1)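 In this quantitative HTS, cell killing is estimated from loss of ATP-dependent luciferase light. Cells see five compound concentrations over a 48 h exposure.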

CAOV3 = conditions: Gynecologic cancer cell panel viability, ATPlite luminescence, 48 h; series mostly up to 57.5 µM
Outline: as §1

CASKI = conditions: Gynecologic cancer cell panel viability, ATPlite luminescence, 48 h; series mostly up to 57.5 µM
Outline: as §1

Es-2 = conditions: Gynecologic cancer cell panel viability, ATPlite luminescence, 48 h; series mostly up to 57.5 µM
Outline: as §1

HeLa = conditions: Gynecologic cancer cell panel viability, ATPlite luminescence, 48 h; series mostly up to 57.5 µM
Outline: as §1

Hek293T = conditions: Gynecologic cancer cell panel viability, ATPlite luminescence, 48 h, control line for the selectivity index; series mostly up to 57.5 µM
Outline: as §1

JEG-3 = conditions: Gynecologic cancer cell panel viability, ATPlite luminescence, 48 h; series mostly up to 57.5 µM
Outline: as §1

OV90 = conditions: Gynecologic cancer cell panel viability, ATPlite luminescence, 48 h; series mostly up to 57.5 µM
Outline: as §1

PA-1 = conditions: Gynecologic cancer cell panel viability, ATPlite luminescence, 48 h; series mostly up to 57.5 µM
Outline: as §1

SKOV3 = conditions: Gynecologic cancer cell panel viability, ATPlite luminescence, 48 h; series mostly up to 57.5 µM
Outline: as §1

Tov-21-G = conditions: Gynecologic cancer cell panel viability, ATPlite luminescence, 48 h; series mostly up to 57.5 µM
Outline: as §1

Tov112D = conditions: Gynecologic cancer cell panel viability, ATPlite luminescence, 48 h; series mostly up to 57.5 µM
Outline: as §1

Measured: Potency

O=C(CCc1ccccc1)N1CCC(O)(Cn2cnc3cc(Cl)ccc3c2=O)CC1
inactive: C33A | CAOV3 | CASKI | Es-2 | HeLa | Hek293T | JEG-3 | OV90 | PA-1 | SKOV3 | Tov-21-G | Tov112D

COc1c2c(c(C)c3c1C(=O)OC3)OC1(C)CC(O)C34OC(OC)(OC3(C)C)C(O)CC4(C)C1C2 (stereo not drawn)
inactive: C33A | CAOV3 | CASKI | Es-2 | HeLa | Hek293T | JEG-3 | OV90 | PA-1 | SKOV3 | Tov-21-G | Tov112D

N#Cc1ccc2[nH]cc(CCCCN3CCN(c4ccc5oc(C(N)=O)cc5c4)CC3)c2c1
inactive: C33A | CAOV3 | CASKI | Es-2 | HeLa | Hek293T | JEG-3 | OV90 | PA-1 | SKOV3 | Tov-21-G | Tov112D

C=C1C(O)C(O)C2(CC3C(C)=CCC4C(C)(CO)CCCC34C)OC2C1O (stereo not drawn)
inactive: C33A | CAOV3 | CASKI | Es-2 | HeLa | Hek293T | JEG-3 | OV90 | PA-1 | SKOV3 | Tov-21-G | Tov112D

O=C(OCC1=CC(O)C2C=CO[C@@H](O[C@@H]3O[C@H](CO)[C@@H](O)[C@H](O)[C@H]3O)C12)c1ccccc1 (stereo partly drawn)
inactive: C33A | CAOV3 | CASKI | Es-2 | HeLa | Hek293T | JEG-3 | OV90 | PA-1 | SKOV3 | Tov-21-G | Tov112D

C=C1C(O)C[C@@H]2C(C(=O)O)=CO[C@@H](O[C@@H]3O[C@H](CO)[C@@H](O)[C@H](O)[C@H]3OC(=O)c3ccc(O)cc3)[C@H]12 (stereo partly drawn)
inactive: C33A | CAOV3 | CASKI | Es-2 | HeLa | Hek293T | JEG-3 | OV90 | PA-1 | SKOV3 | Tov-21-G | Tov112D

COc1cccc(C(=O)N2CCN(C(=O)COc3cccc(C)c3)CC2)c1OC
inactive: C33A | CAOV3 | CASKI | Es-2 | HeLa | Hek293T | JEG-3 | OV90 | PA-1 | SKOV3 | Tov-21-G | Tov112D

OC[C@H]1O[C@@H](OCCc2ccccc2)[C@H](O[C@@H]2OC[C@](O)(CO)[C@H]2O)[C@@H](O)[C@@H]1O
inactive: C33A | CAOV3 | CASKI | Es-2 | HeLa | Hek293T | JEG-3 | OV90 | PA-1 | SKOV3 | Tov-21-G | Tov112D

O=C(/C=C\c1ccc(O)cc1)N[C@@H](Cc1ccc(O)cc1)C(=O)O
inactive: C33A | CAOV3 | CASKI | Es-2 | HeLa | Hek293T | JEG-3 | OV90 | PA-1 | SKOV3 | Tov-21-G | Tov112D

CC(C)(C)c1ccc(S(=O)(=O)Nc2ccc(Cl)cc2C(=O)c2cc[n+]([O-])cc2)cc1
inactive: C33A | CAOV3 | CASKI | Es-2 | HeLa | Hek293T | JEG-3 | OV90 | PA-1 | SKOV3 | Tov-21-G | Tov112D

O=C1Nc2ccccc2C(O)(c2ccccc2)C1O (stereo not drawn)
inactive: C33A | CAOV3 | CASKI | Es-2 | HeLa | Hek293T | JEG-3 | OV90 | PA-1 | SKOV3 | Tov-21-G | Tov112D

CC(=O)N[C@@H](C(=O)O[C@H]1CCC(C)(C)[C@@H]2CCC3=C(COC3=O)[C@@]12C)C(C)C
inactive: C33A | CAOV3 | CASKI | Es-2 | HeLa | Hek293T | JEG-3 | OV90 | PA-1 | SKOV3 | Tov-21-G | Tov112D

CC1=C(C)C(=O)OC(C(C)C2CCC3C4C5OC5C5(O)CC(OC6OC(CO)C(OC7OC(C)C(O)C(O)C7O)C(O)C6O)CC(O)C5(C)C4CCC23C)C1 (stereo not drawn)
inactive: C33A | CAOV3 | CASKI | Es-2 | HeLa | Hek293T | JEG-3 | OV90 | PA-1 | SKOV3 | Tov-21-G | Tov112D

CC1C(OC(=O)c2ccccc2)C(O)C2C(C(=O)O)=COC(OC3OC(CO)C(O)C(O)C3O)C12 (stereo not drawn)
inactive: C33A | CAOV3 | CASKI | Es-2 | HeLa | Hek293T | JEG-3 | OV90 | PA-1 | SKOV3 | Tov-21-G | Tov112D

From PubChem BioAssay (NCATS)
